Experimental data as given in paper PMC12136788.
Substitutions are numbered along the chain they refer to. Whole data set: some 24,000 sequences, median “enrichment r” near 0.99, cut for the highest 2% near 3.7. What follows is part of a selection rich in the highest values, with near analogues and random picks from the rest.

T1: UNK ZnF1-3 (human, UniProt Q9C0B0 31-174)
T1 sequence: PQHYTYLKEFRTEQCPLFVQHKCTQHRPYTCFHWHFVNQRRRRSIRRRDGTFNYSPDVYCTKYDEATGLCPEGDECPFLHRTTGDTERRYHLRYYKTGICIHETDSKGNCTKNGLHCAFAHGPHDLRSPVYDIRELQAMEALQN

B1: chr14:89338683:89338684:+_ENSG00000165533_ENST00000346301|hu_hu|hu_hu_hu_mus_False|58_68 (ssRNA)
RNA: GGGAGUUCUACAGUCCGACGAUCGUGGUUGUUGUGGACCAGGGCCAGCCUGAAGCAUUGGUGGGCCAAAUUUGUAUCUCCUAUUCCCACAGCUAUGUGCCCCAGGUUGUACCAGACAUCAGCUGCCUCUUCUUCAUUUUCAGCCAACAGAGGAUUGAGCAUCA
B2: chr9:109937893:109937894:+_ENSMUSG00000032479_ENSMUST00000165876|mus_mus|motif|central (ssRNA)
RNA: GGGAGUUCUACAGUCCGACGAUCUUCACGUGGUUUUUCUUCAGUCUGUACAGUUCCUUUGUCUUUAAUUGGAACUGUUGCGGCUUUUGUUUCCAAGGGCAGUGCAAGAUCGGAGGCUGGAGCCAUGCUGUUGUCCACAAUCAGCAACAGAGGAUUGAGCAUCA
B3: 126495366_126496508_792_3pUTR_ENSMUSG00000040502_ENSMUST00000040307|mouse|control|control (ssRNA)
RNA: GGGAGUUCUACAGUCCGACGAUCAUUAGGCAGGGUUGGUGUGUGCAACGCACUGAGCCGUCACAGCGGCAAGGGCUCAGGAGCUCCCCCUGCUCCGGGCCUUGGAAGCAGAUCCUGCACUGGGGGGUUCGGAGCCCACUGUCCCAACAGAGGAUUGAGCAUCA
B4: chr7:149838571:149838572:-_ENSMUSG00000048583_ENSMUST00000000033|mus_mus|motif|central (ssRNA)
RNA: GGGAGUUCUACAGUCCGACGAUCCAUGUAUCACUUGGCAGUGCCAUCUCCUUAUCUGGCCAAACUUAUUCUACACUGGCGGGUCAUUGGUCCUCAUGGCGGGGGUGGUUGGGGAGCACCGGGCUCACCAUGUGGACAGGUGCUCAACAGAGGAUUGAGCAUCA
B5: chr6:74304526:74304527:-_ENSG00000119899_ENST00000355773|hu_mus|motif|central (ssRNA)
RNA: GGGAGUUCUACAGUCCGACGAUCCAAGUUUAUCAGUGUGUGUGUGUGUGUGUGUGUCCAUUUCAGCUUCAUUUCCGGUGCCCUUACCUUAUAUCAUACUGCCUUUCCUGCAGCCUGAUAUGUGAACCCAGUAUACGGCCUGGCCAACAGAGGAUUGAGCAUCA
B6: chr5:137088537:137088538:-_ENSG00000177733_ENST00000314940|hu_mus|motif|central (ssRNA)
RNA: GGGAGUUCUACAGUCCGACGAUCUCCCGCCCGCCCACCCGCCCCCCCAAAAAACACAAAUUAAAACAAGACAUUUUUUUGCGGGUAUAAAAACGACCAAGGUCCAAGUAAUAAUAAAAAAAUAGAGUCCAUCAAUGACUGUAACAACAGAGGAUUGAGCAUCA
B7: chr5:137088537:137088538:-_ENSG00000177733_ENST00000314940|hu_hu|motif|central (ssRNA)
RNA: GGGAGUUCUACAGUCCGACGAUCCAGCAAGUUCACUCCCUCCCUCCCCCCAAAAAACACAAAUUAAAACAAGACAUUUUGCGGGUAUAAAAACGACCAAGGUCCAAGUAAUAAUAAAAAAAUAGAGUCCAUCAAUGACUGUAACAACAGAGGAUUGAGCAUCA
B8: chr4:57314706:57314707:+_ENSG00000128050_ENST00000264221|hu_mus|hu_hu_hu_mus_True|88_98 (ssRNA)
RNA: GGGAGUUCUACAGUCCGACGAUCCAGAAUUUCAAAAAUAGCCUGUGUAGCAUGACUCAUGAUGUCCACUUCAGUCUGCCCUAUAACAAGGCCAGCAAAACAGAAUUUUGCAGCAAUGAGUUGCUCCUCAGACCACUGUGGAUCCAACAGAGGAUUGAGCAUCA
B9: chr5:137088537:137088538:-_ENSG00000177733_ENST00000314940|hu_hu|FALSE|FALSE (ssRNA)
RNA: B7 RNA with G82U, G83A
B10: chr4:57314706:57314707:+_ENSG00000128050_ENST00000264221|hu_mus|hu_hu_hu_mus_True|48_88 (ssRNA)
RNA: B8 RNA with C42U, G90U
B11: chr5:137088537:137088538:-_ENSG00000177733_ENST00000314940|hu_mus|FALSE|FALSE (ssRNA)
RNA: B6 RNA with G82U, G83A
B12: chr9:15470827:15470828:-_ENSG00000164985_ENST00000397519|hu_hu|motif|central (ssRNA)
RNA: GGGAGUUCUACAGUCCGACGAUCGAAUGUCAAGAGAAGGGCCCCAUUCUCAGGGAUAUAACUGCUAUUCCAGUUUAAUAACGGGCUUCAAAACAAAAUGAAUUUUUAUAUUUUCUAGAUGAAUAAUGUACAACCACCAUCUUCCAACAGAGGAUUGAGCAUCA
B13: chr4:88367131:88367132:-_ENSMUSG00000070923_ENSMUST00000094993|mus_mus|FALSE|FALSE (ssRNA)
RNA: GGGAGUUCUACAGUCCGACGAUCUUGGUAAUUGCUUGCUUCCAAAAGUAAAUUCACACAGGUAUUGUCUGUUCUCAUGAAAUCUACUGUCUGCACAUAGUUGAUGAGAUCCUGUGGUGUCAUCAGUGGAAAGCGAAUAUUCUUCAACAGAGGAUUGAGCAUCA
B14: chr12:16048344:16048345:+_ENSG00000023734_ENST00000419869|hu_hu|hu_hu_hu_mus_True|78_98 (ssRNA)
RNA: GGGAGUUCUACAGUCCGACGAUCAGAUCGUCCAUAAGUUAUAACCAAAAUCUCUCCCUCAGGAAUAUACUCCAUGCUGCUAACAGACAUAUUAAAAUUCAGAGAUUUCACUUCUGUCAUUGUGGCAUGAUCCCAGAGCCGAACCAACAGAGGAUUGAGCAUCA

Biological target: T1, UNK ZnF1-3
Test: nsRBNS (natural sequence RNA bind-n-seq); RBNS binding buffer (assumed for nsRBNS): 25 mM Tris pH 7.5, 150 mM KCl, 3 mM MgCl2, 0.01% Triton X-100, 500 ug/ml BSA, 20 U/ml SUPERase-In, 4 C; UNK is unkempt and MSI1 is Musashi-1; names of the RNAs are library labels; protein concentration not given here; high values mean tight binding

Binder | binding signal
B1 | 0.84 enrichment R
B2 | 0.462 enrichment R
B3 | 0.848 enrichment R
B4 | 0.781 enrichment R
B5 | 0.616 enrichment R
B6 | 3.51 enrichment R
B7 | 6.14 enrichment R
B8 | 0.943 enrichment R
B9 | 5.73 enrichment R
B10 | 0.922 enrichment R
B11 | 9.05 enrichment R
B12 | 1.6 enrichment R
B13 | 0.859 enrichment R
B14 | 1.06 enrichment R
